# The supplement of paper PMC6555819
# Assays:
# Assay in all cases: PBM binding z-score (relative to random genomic background probes); higher = stronger binding; sequences stand for … in GC…GCGATTGACAGCGTAGAATGAAGG
# [1] = tested on: PPARg:RXRa DBDmut IVT, anti-RXR (DBD mutation: RXRa K156A/R161A, NR concentration 270 nM, RXRa partner concentration 90 nM)
# Outline: (§1)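 On custom Agilent 4×180K arrays, double-stranded probes with 34-nt variable regions carried direct-repeat seeds, single-nucleotide variants, half-site ablations or random human genomic background. Ligand-free nuclear receptor dimers were applied for 1 h, and binding was read with antibodies against each partner (one per run). Binding z-scores come from regression-normalized fluorescence, with the random background probes as reference.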
# [2] = tested on: PPARg:RXRa IVT, anti-PPARg (NR concentration 270 nM, RXRa partner concentration 90 nM)
# Outline: as §1
# [3] = tested on: PPARg DBDmut:RXRa IVT, anti-PPARg (DBD mutation: PPARg1 K132A/R137A, NR concentration 270 nM, RXRa partner concentration 90 nM)
# Outline: as §1
# [4] = tested on: PPARg DBDmut IVT, anti-PPARg (DBD mutation: PPARg1 K132A/R137A, NR concentration 270 nM)
# Outline: as §1
# [5] = tested on: PPARg homodimer (NR concentration 180 nM)
# Outline: as §1
# [6] = tested on: PXR:RXRa (NR concentration 270 nM, RXRa partner concentration 90 nM)
# Outline: as §1
# [7] = tested on: PXR homodimer (NR concentration 270 nM)
# Outline: as §1
# [8] = tested on: RARa:RXR (NR concentration 270 nM, RXRa partner concentration 90 nM)
# Outline: as §1
# [9] = tested on: RARa homodimer (NR concentration 270 nM)
# Outline: as §1
# [10] = tested on: RARb:RXRa (NR concentration 270 nM, RXRa partner concentration 90 nM)
# Outline: as §1
# [11] = tested on: RARb homodimer (NR concentration 270 nM)
# Outline: as §1
# [12] = tested on: RARg:RXRa (NR concentration 270 nM, RXRa partner concentration 90 nM)
# Outline: as §1
# [13] = tested on: RARg homodimer (NR concentration 270 nM)
# Outline: as §1
# [14] = tested on: RXRa DBDmut IVT, anti-RXR (DBD mutation: RXRa K156A/R161A, NR concentration 90 nM)
# Outline: as §1
# [15] = tested on: RXRa homodimer (NR concentration 180 nM)
# Outline: as §1
# [16] = tested on: THRa:RXRa (NR concentration 90 nM, RXRa partner concentration 90 nM)
# Outline: as §1
# [17] = tested on: THRa homodimer (NR concentration 90 nM)
# Outline: as §1
# [18] = tested on: VDR homodimer (NR concentration 270 nM)
# Outline: as §1
# [19] = tested on: VDR:RXRa (NR concentration 270 nM, RXRa partner concentration 90 nM)
# Outline: as §1
sequence,measurement,setting,value
ATCTCTAGGTCAAAGTTCAGTGAATCCCGAGGAT,PBM binding z-score,[1],6.47
same,PBM binding z-score,[2],6.91
same,PBM binding z-score,[3],3.49
same,PBM binding z-score,[4],3.22
same,PBM binding z-score,[5],3.06
same,PBM binding z-score,[6],5.29
same,PBM binding z-score,[7],2.76
same,PBM binding z-score,[8],6.71
same,PBM binding z-score,[9],1.52
same,PBM binding z-score,[10],4.58
same,PBM binding z-score,[11],4.18
same,PBM binding z-score,[12],6.01
same,PBM binding z-score,[13],5.62
same,PBM binding z-score,[14],2.65
same,PBM binding z-score,[15],6.97
same,PBM binding z-score,[16],3.76
same,PBM binding z-score,[17],1.76
same,PBM binding z-score,[18],3.19
CCTACTGGGCCATCAGGTGATTGATATCAACGTT,PBM binding z-score,[1],3.79
same,PBM binding z-score,[2],4.34
same,PBM binding z-score,[3],0.38
same,PBM binding z-score,[4],-0.0432
same,PBM binding z-score,[5],-0.3
same,PBM binding z-score,[6],-0.668
same,PBM binding z-score,[7],-0.342
same,PBM binding z-score,[8],-0.448
same,PBM binding z-score,[9],-0.0417
same,PBM binding z-score,[10],0.0448
same,PBM binding z-score,[11],-0.117
same,PBM binding z-score,[12],0.0131
same,PBM binding z-score,[13],0.41
same,PBM binding z-score,[14],-0.814
same,PBM binding z-score,[15],-0.272
same,PBM binding z-score,[17],0.389
same,PBM binding z-score,[18],-0.474
CCGACTGGGGCAAAGGTTACCATGCTCAGTACGA,PBM binding z-score,[1],4.91
same,PBM binding z-score,[2],6.34
same,PBM binding z-score,[3],0.168
same,PBM binding z-score,[4],-0.503
same,PBM binding z-score,[5],1.36
same,PBM binding z-score,[6],2.28
same,PBM binding z-score,[7],-0.702
same,PBM binding z-score,[8],4.09
same,PBM binding z-score,[9],-0.847
same,PBM binding z-score,[10],2.63
same,PBM binding z-score,[11],2.01
same,PBM binding z-score,[12],3.66
same,PBM binding z-score,[13],1.55
same,PBM binding z-score,[14],-0.0654
same,PBM binding z-score,[16],1.74
same,PBM binding z-score,[17],-0.38
same,PBM binding z-score,[18],-0.359
CTCGAAAGGTGGTGCTCAGGTGAGTATACCAAAC,PBM binding z-score,[1],-0.605
same,PBM binding z-score,[2],0.359
same,PBM binding z-score,[3],-0.543
same,PBM binding z-score,[4],-0.314
same,PBM binding z-score,[5],0.0565
same,PBM binding z-score,[6],-0.599
same,PBM binding z-score,[7],-0.22
same,PBM binding z-score,[8],0.343
same,PBM binding z-score,[9],-0.47
same,PBM binding z-score,[10],0.237
same,PBM binding z-score,[11],0.207
same,PBM binding z-score,[12],0.0538
same,PBM binding z-score,[13],-0.152
same,PBM binding z-score,[14],-0.443
same,PBM binding z-score,[16],1.78
same,PBM binding z-score,[17],0.504
same,PBM binding z-score,[18],-0.0516
CGTCCAAGGTCAATGCTAGGCCAGTGAAAGCATT,PBM binding z-score,[1],2.99
same,PBM binding z-score,[2],3.13
same,PBM binding z-score,[3],-0.61
same,PBM binding z-score,[4],-0.971
same,PBM binding z-score,[5],2.78
same,PBM binding z-score,[6],3.64
same,PBM binding z-score,[7],0.593
same,PBM binding z-score,[8],4.31
same,PBM binding z-score,[9],0.644
same,PBM binding z-score,[10],4.96
same,PBM binding z-score,[11],3.99
same,PBM binding z-score,[12],6.23
same,PBM binding z-score,[13],6.11
same,PBM binding z-score,[14],3.55
same,PBM binding z-score,[16],3.96
same,PBM binding z-score,[17],2.15
same,PBM binding z-score,[19],3.78
same,PBM binding z-score,[18],2.49
CCTTACGGGTCACTCCATGTTATAGCATCGGAGT,PBM binding z-score,[1],2.24
same,PBM binding z-score,[2],3.12
same,PBM binding z-score,[3],0.606
same,PBM binding z-score,[4],0.266
same,PBM binding z-score,[5],2.26
same,PBM binding z-score,[6],2.73
same,PBM binding z-score,[7],0.163
same,PBM binding z-score,[8],3.26
same,PBM binding z-score,[9],0.537
same,PBM binding z-score,[10],3.59
same,PBM binding z-score,[11],2.87
same,PBM binding z-score,[12],4.1
same,PBM binding z-score,[13],3.99
same,PBM binding z-score,[14],1.59
same,PBM binding z-score,[16],2.84
same,PBM binding z-score,[17],-0.286
same,PBM binding z-score,[18],1.46
ATCGAATGGTCGTGAGGTGAGTATACAGAAAGGC,PBM binding z-score,[1],-0.654
same,PBM binding z-score,[2],0.348
same,PBM binding z-score,[3],0.375
same,PBM binding z-score,[4],-0.00822
same,PBM binding z-score,[5],0.181
same,PBM binding z-score,[6],-0.104
same,PBM binding z-score,[7],0.00681
same,PBM binding z-score,[8],0.113
same,PBM binding z-score,[9],0.259
same,PBM binding z-score,[10],0.464
same,PBM binding z-score,[11],0.456
same,PBM binding z-score,[12],0.502
same,PBM binding z-score,[13],0.684
same,PBM binding z-score,[14],-0.556
same,PBM binding z-score,[16],1.5
same,PBM binding z-score,[17],1.09
same,PBM binding z-score,[19],-0.0757
same,PBM binding z-score,[18],0.0134
GATACAGGGTCAATGCCAGAGTACGCGTATTGAT,PBM binding z-score,[1],2.46
same,PBM binding z-score,[2],3.45
same,PBM binding z-score,[3],0.722
same,PBM binding z-score,[4],0.999
same,PBM binding z-score,[5],1.86
same,PBM binding z-score,[6],2.96
same,PBM binding z-score,[7],0.00137
same,PBM binding z-score,[8],3.59
same,PBM binding z-score,[9],0.532
same,PBM binding z-score,[10],4.19
same,PBM binding z-score,[11],3.11
same,PBM binding z-score,[12],4.62
same,PBM binding z-score,[13],4.35
same,PBM binding z-score,[14],2.89
same,PBM binding z-score,[16],2.87
same,PBM binding z-score,[17],0.742
same,PBM binding z-score,[18],2.31
